From the supplement of paper PMC13380429
Unmarked numbers belong to inactive results.

These compounds were tested on Vero E6 infected with SARS-CoV-2 (assay: inhibition of SARS-CoV-2 cytopathic effect; higher = more antiviral protection, active = above 15). Details: 8.33 nM; 48 h.

| Compound | inhibition of SARS-CoV-2 cytopathic effect [%] |
| --- | --- |
| CC(C)(C)c1cc(C(C)(C)C)c(NC(=O)c2c[nH]c3ccccc3c2=O)cc1O [ivacaftor] | 1.11 |
| Cc1ccc(NC(=O)CCCCCC(=O)Nc2ccccc2N)cc1 | 1.59 |
| CC(C)(N)Cc1ccccc1 [phentermine] | 1.33 |
| CNC1CC(N)C(O)C(OC2OC(CO)C(O)C3OC4(OC(C(N)CO)C(O)C(O)C4O)OC23)C1O (stereo not given) [Hygromycin B] | -1.63 |
| O=C(O)c1cc(O)c2c(c1)C(=O)c1cccc(O)c1C2=O [rhein] | -0.35 |
| C[C@]12CC[C@@H]3c4ccc(OS(=O)(=O)O)cc4CC[C@H]3[C@@H]1CCC2=O [estropipate] | 1.92 |
| O=C1NS(=O)(=O)c2ccccc21 [saccharin] | -1.09 |
| O=C(O)COc1nn(Cc2ccccc2)c2ccccc12 [bendazac] | 2.21 |
| Nc1ncnc2c1c(-c1cnc3[nH]ccc3c1)nn2C1CCCC1 | -0.16 |
| CC(C)(N)c1nc(-c2ccc(OC(F)(F)F)cc2)c[nH]1 | 0.2 |
| CCCN(CCC)[C@H]1CCc2cccc(O)c2C1 [8-hydroxy-DPAT] | 1.08 |
| Cc1nnsc1C(=O)Nc1ccc(-n2nc(C(F)(F)F)cc2C(F)(F)F)cc1 | 2.91 |
| O=C(O)C(Cl)Cl [dichloroacetate] | 1.34 |
| COC(=O)[C@H](CC(C)C)NC(=O)[C@@H](N)CC(C)C [leucylleucine-methyl-ester] | 0.78 |
| COc1cccc2cc(-c3nc([C@H]4CC[C@H](C(=O)O)CC4)n4ncnc(N)c34)[nH]c12 | 2.25 |
| O=C(O)c1ccccc1Nc1cccc(C(F)(F)F)c1 [flufenamic-acid] | 0.57 |
| O=C(CCc1ccc(O)cc1)c1c(O)cc(O)cc1O [phloretin] | -0.18 |
| N[C@@H](CS)C(=O)O [L-cysteine] | -1.19 |

| Compound | inhibition of SARS-CoV-2 cytopathic effect [%] |
| --- | --- |
| CC(C)NCC(O)c1ccc2ccccc2c1 (stereo not given) [pronethalol] | 1 |
| O=c1[nH]c2ccccc2n1C1CCN(CCCC(c2ccc(F)cc2)c2ccc(F)cc2)CC1 [pimozide] | 1.6 |
| CC(C)NCC(O)COc1cccc2ccccc12 (stereo not given) [propranolol] | 1.94 |
| N#C/C(=C\c1cccn1S(=O)(=O)c1cccc([N+](=O)[O-])c1)S(=O)(=O)c1ccc(F)cc1 | -0.34 |
| Cc1csc(S(=O)(=O)N(CC(C)C)c2cc3c(cc2OCc2ccc(C(=O)O)cc2)CCC3)n1 | -1.9 |
| CC(C)[C@@H](C)/C=C/[C@@H](C)[C@H]1CC[C@H]2C3=CC=C4C[C@@H](O)CC[C@]4(C)[C@H]3CC[C@]12C [ergosterol] | 1.48 |
| O=C(NCCO)c1cc(C(=O)NCCO)cc(C(=O)NCCO)c1 | -1.01 |
| C[C@H]1NC(=O)NC1=O [5-methylhydantoin-(D)] | -0.75 |
| COc1ccc(C(=O)c2c(C)n(CCN3CCOCC3)c3cc(I)ccc23)cc1 | -3.84 |
| COP(=O)(OC)OC(c1ccc(Cl)cc1)P(=O)(OC)OC (stereo not given) [mifobate] | -10.9 |
| O=C(Nc1cccc2c(=O)cc(-c3nnn[nH]3)oc12)c1ccc(OCCCCc2ccccc2)cc1 [pranlukast] | 2.87 |
| C#Cc1cncc([C@@H]2CCCN2C)c1 [altinicline] | -2.16 |
| FC(F)(F)Oc1ccc2nc(-c3ccc(OCCOCCOc4ccc(-c5nc6ccc(OC(F)(F)F)cc6[nH]5)nc4)cn3)[nH]c2c1 | 1.44 |
| Nc1ncnc2c1ncn2[C@@H]1O[C@H](COP(=O)(O)O)[C@@H](O)[C@H]1O [adenosine-phosphate] | -1.98 |
| CC(C)Oc1cccc(CC(=O)N2CCC[C@](CC[N+]34CCC(c5ccccc5)(CC3)CC4)(c3ccc(Cl)c(Cl)c3)C2)c1 | 0.54 |
| Cc1ccc2c(c1)[C@]13CCCC[C@@H]1[C@H](C2)N(C)CC3 [dimemorfan] | 0.39 |
| OC[C@H]1O[C@@H](c2ccc(F)c(Cc3cc4ccccc4s3)c2)[C@H](O)[C@@H](O)[C@@H]1O [ipragliflozin-L-proline] | -0.16 |
